The text below walks through data of PubChem BioAssay AID1304 (The Scripps Research Institute Molecular Screening Center, 2008).

Hit rate of the full screen: of about 220,000 compounds, about 800 (0.36%) were called active. The entries come from a sample that favours actives as a whole. A number with no mark means an inactive call. Rule as the data show it: active = activation above about 33% (passing the limit was not always enough); inactive = the rest.

Chain of Neuropeptide Y receptor type 1 (Homo sapiens) (P25929 whole entry, looked up): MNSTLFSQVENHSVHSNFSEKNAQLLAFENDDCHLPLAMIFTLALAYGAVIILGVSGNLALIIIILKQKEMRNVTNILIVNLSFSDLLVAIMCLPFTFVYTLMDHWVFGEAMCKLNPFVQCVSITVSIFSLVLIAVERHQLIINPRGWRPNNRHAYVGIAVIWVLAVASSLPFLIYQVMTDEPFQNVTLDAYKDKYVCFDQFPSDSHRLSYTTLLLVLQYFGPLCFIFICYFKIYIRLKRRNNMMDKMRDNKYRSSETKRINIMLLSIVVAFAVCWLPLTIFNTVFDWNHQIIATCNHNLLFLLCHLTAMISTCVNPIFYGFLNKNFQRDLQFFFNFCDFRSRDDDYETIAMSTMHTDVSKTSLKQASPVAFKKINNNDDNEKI

The experiment addresses Neuropeptide Y receptor type 1 (Homo sapiens) (UniProt P25929). Nature of the experiment: activation enhancers of human NPY-Y1 – cell-based, primary screen (AID 1304).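 Also: cells stimulated with NPY at EC10 then isoproterenol at EC100; 0% = low agonist plus stimulus and 100% = saturating agonist plus stimulus.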 Conditions: NPY-Y1 expressing cells, potentiator/agonist activation; at 3.6 µM; hits give high values.
`Cc1nn(Cc2ccccc2Cl)c(Cl)c1C(=O)OC(C(=O)NC(N)=O)C(C)C` (stereo not given): the activation is 49.5% (active).

In the case of `CNC(=O)Nc1ccc(C(O)(C(=O)OC)C(F)(F)F)cc1` (stereo not given), the activation was -6.66%. The figure for `CCN1CC2C3CCC(C)(O3)C2C1` (stereo not given) is 11.9%; for `O=c1[nH]c(=O)n(Cc2ccccc2)c(O)c1/C=N/Nc1c(F)c(F)c(F)c(F)c1F` it is -7.15%.

Turning to `Fc1ccc(C2N3CCCN23)cc1` (stereo not given), the activation is -11.3%. As for `CCOc1cccc(=NC2CCCCC2)c2c(C)[nH]c(C)c12`, the activation is 11.4%.

For the compound `CCC1(C)CC(CCNCc2ccc(N(C)C)cc2)(c2ccc(F)cc2)CCO1` (stereo not given), the activation was 16.3%. Under `CC1(C)Cc2c(C#N)c(N3CCNCC3)nc(-c3ccco3)c2CS1` stands 59.2% (active); under `CC(=O)Cc1ccc(OC(C)C)cc1`, 8.4%. For `Cc1cccc(NC(=O)OC2CN3CCC2CC3)c1` (stereo not given), the activation was 11.8%.

In the case of `CSc1nc2ccc(C)cc2c(=O)n1-c1cccnc1`, the activation was 1.29%. Under `C/C=C/CC1(CC)C(=O)NC(=S)NC1=O` stands 11.2%; under `CSC1=NP(=S)(SC)N(C)c2nc3n(c21)CCC3` (stereo not given), 42.8% (active).

As for `CCOP(=O)(OCC)C(NC(=O)c1ccc(OC)cc1)C(Cl)(Cl)Cl` (stereo not given), the activation was 4.01%. The figure for `Cn1c(O)c(C(=Nc2ccc(F)cc2)c2ccccc2)c(=O)n(C)c1=O` is -6.6%.
